# ChEMBL document CHEMBL4513146, “CO-ADD screening of Karazin Kharkiv National University (Ukraine) compounds”
# Potency and affinity values are given separately.
# Tested on: Staphylococcus aureus
# Conditions: Concentration 32 ug.mL-1;; ASSAY_TEST Inhibition of Bacterial Growth; detection method Absorption (OD600); MEDIA CAMHB; plate type 384well; NBS; CORNING #3640; time 18 hr
row,Structure (SMILES),Inhibition
1,C=Cc1ccc(CN(c2cccc(Cl)c2)S(=O)(=O)c2cccn3c(C)nnc23)cc1,-18.32%
2,Cc1nnc2ccc(S(=O)(=O)N(Cc3ccccc3Cl)c3ccc(F)cc3)cn12,-4.74%
3,COc1ccccc1NC(=O)Cn1nc2c(SCc3ccc(Cl)cc3)nccn2c1=O,2.82%
4,Cc1oc(-c2ccccc2)nc1CSc1nc2ccccc2n2c(C)nnc12,4.04%
5,COc1ccc(NC(=O)Cn2nc3nc(N4CCOCC4)ccn3c2=O)cc1Cl,7.8%
6,CCc1cccc(NC(=O)Cn2nc3ccc(SC(C)(C)C)nn3c2=O)c1,9.57%
7,COc1cccc(NC(=O)Cn2nc3ccc(-c4ccc(Cl)cc4)nn3c2=O)c1,-8.23%
8,Cc1cccc(C)c1NC(=O)Cn1nc2c3c4c(sc3ncn2c1=O)CCCC4,7.51%
9,Cc1ccc(NC(=O)Cn2nc3c(Oc4ccccc4)nccn3c2=O)c(Br)c1,1.04%
10,CCCCn1c(=O)c2sccc2n2c(=O)n(CC(=O)c3ccc(C)cc3C)nc12,-3.74%
11,O=c1c2sccc2n2c(SCc3cccc(C(F)(F)F)c3)nnc2n1Cc1cccs1,3.6%
12,CCCCOc1ccc(-c2cc3c4nnc(SCC(=O)Nc5c(C)cccc5CC)n4ccn3n2)cc1,-40.6%
13,COc1ccc(NC(=O)c2ccc3nn(CC(=O)Nc4ccc(C(F)(F)F)cc4)c(=O)n3c2)cc1,9.76%
14,CCc1nnc2c(=O)n(CC(=O)Nc3ccc(NC(C)=O)cc3)c3ccccc3n12,1.89%
15,COc1ccc(NC(=O)Cn2nc3c(N4CC(C)CC(C)C4)nccn3c2=O)c(OC)c1 (stereo not given),18.35%
16,O=C(Cn1nc2c3cc(-c4ccc(Cl)cc4)nn3ccn2c1=O)Nc1ccc(F)cc1,7.29%
17,O=c1c2nn(Cc3cccc(Cl)c3)c(=O)n2ccn1-c1ccccc1,0.94%
18,COc1ccc(C(=O)CSc2nnc3c(=O)n(-c4cccc(OC)c4)ccn23)cc1,14.49%
19,CCOc1ccccc1NC(=O)Cn1nc2c(SC3CCCCC3)nccn2c1=O,3%
20,COc1cccc(Sc2nc3ccccc3n3c(=O)n(CC(=O)Nc4ccc(C)cc4)nc23)c1,4.18%

row,Structure (SMILES),Inhibition
1,Cc1cc2nn(CC(=O)Nc3cccc(C)c3C)c(=O)n2c(Nc2ccc(C)c(F)c2)n1,9.25%
2,Cc1ccccc1Oc1nc2ccccc2n2c(=O)n(CC(=O)Nc3cccc(C(F)(F)F)c3)nc12,7.78%
3,O=c1c2nn(Cc3ccccc3F)c(=O)n2ccn1-c1ccccc1,4.1%
4,Cc1ccc(Oc2nccn3c(=O)n(CC(=O)Nc4ccc(Cl)cc4F)nc23)cc1,5.22%
5,CC(C)Cn1c(=O)c2ccc(C(=O)NC3CCCC3)cc2n2c(=O)n(CC(=O)NC3CCCCC3)nc12,-0.85%
6,COc1cccc(-n2ccn3c(SCC(=O)NCc4ccco4)nnc3c2=O)c1,13.02%
7,Cc1cccc(NC(=O)Cn2nc3ccc(SC(C)(C)C)nn3c2=O)c1,3.72%
8,Cc1cccc(Oc2nccn3c(=O)n(CC(=O)Nc4ccccc4C(F)(F)F)nc23)c1C,14.33%
9,Cc1cc(NC(=O)Cn2nc3ccc(SC(C)(C)C)nn3c2=O)ccc1Br,-0.85%
10,CCOc1ccc(NC(=O)Cn2nc3c(SCc4ccc(Cl)cc4)nccn3c2=O)cc1,-1.92%
11,O=C(CSc1nnc2c(=O)n(-c3cccc(F)c3)ccn12)c1ccc(F)cc1,5.39%
12,COc1ccc(N(Cc2cc(F)cc(F)c2)S(=O)(=O)c2ccc3nnc(C)n3c2)cc1,12.66%
13,COc1ccc(Cl)cc1NC(=O)CSc1nnc2c(=O)n(-c3ccccc3)ccn12,7.26%
14,Cc1cccc(N(C)C(=O)Cn2nc3cc(C)nc(Nc4ccc(F)c(C)c4)n3c2=O)c1,1.96%
15,CC(C)c1nnc2c(=O)n(CC(=O)Nc3cccc(C#N)c3)c3ccccc3n12,14.89%
16,Cc1ccc(Cn2c(=O)c3ccc(C(=O)NC4CCCC4)cc3n3c(=O)n(CC#N)nc23)cc1,2.21%
17,O=C(CCc1nnc2c(N3CCCCC3)nc3ccccc3n12)NCc1ccc(F)cc1,1.77%
18,Cc1cccc(NC(=O)Cn2nc3ccc(-c4ccccc4)nn3c2=O)c1,1.55%
19,Cc1cc(C)cc(Nc2nc(C)cc3nn(CC(=O)Nc4cccc(Cl)c4)c(=O)n23)c1,6.53%
20,O=C(Cn1nc2c(SCc3ccccc3)nccn2c1=O)NC1CCCCC1,7.46%
